Glioma ERSR ind: qHTS for Inducers of the Endoplasmic Reticulum Stress Response (ERSR) in Human Glioma: qHTS; U87-MG GRP78 promoter luciferase reporter, 16 h; AID 602332, 2012; Potency, µM, for inactives: at the highest dose activation, hits mostly activators; 420,000 tested, 0.02% active; note: series mostly up to about 76 µM; % of control where 0% means no effect; nearly all actives have a fitted effect of over 35% in size
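Stably transfected U87-MG glioma cells carrying a GRP78-based luciferase sensor; 16 h compound incubation. Luminescence end-point read 10 min after Bright-Glo addition at room temperature.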
VDR inh: Inhibitors of the vitamin D receptor (VDR): qHTS; VDR-SRC2-3 peptide fluorescence polarization, 2 h; Potency, µM, for inactives: max response, negative = inhibition, most hits filed as inhibitors; 400,000 tested, 0.93% active; note: % is set by controls: 0 for no effect and ±100 for the full control effect
Target sequence (P11473 whole entry, looked up): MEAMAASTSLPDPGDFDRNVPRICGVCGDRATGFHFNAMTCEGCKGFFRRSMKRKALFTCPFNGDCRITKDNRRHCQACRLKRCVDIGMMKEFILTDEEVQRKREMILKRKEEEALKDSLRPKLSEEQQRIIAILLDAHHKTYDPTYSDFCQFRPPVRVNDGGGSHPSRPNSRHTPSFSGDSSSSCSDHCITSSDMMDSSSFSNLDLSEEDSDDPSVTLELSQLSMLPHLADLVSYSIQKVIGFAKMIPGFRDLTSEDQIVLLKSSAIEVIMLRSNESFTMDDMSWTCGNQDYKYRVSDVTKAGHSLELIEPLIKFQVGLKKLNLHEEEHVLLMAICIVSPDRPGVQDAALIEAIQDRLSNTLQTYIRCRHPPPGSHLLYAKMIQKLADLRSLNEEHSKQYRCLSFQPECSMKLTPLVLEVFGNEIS
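Reagent solutions, kept cold and dark, are dispensed first; compounds are then pinned in at 23 nl, plates briefly spun, and incubated 2 h at ambient temperature. Inhibition of VDR–SRC2-3 peptide binding is read by fluorescence polarization.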
ALOX12 inh: Primary qHTS assay for inhibitors of human arachidonate 12S-lipoxygenase (ALOX12): Round 2; Polyunsaturated fatty acid lipoxygenase ALOX12 (Homo sapiens), P18054; purified 12hLO, xylenol orange hydroperoxide absorbance; Potency, µM (top dose mostly 108 µM), for inactives: at the highest dose activity change, negative = inhibition, usual class: inhibitors; 580,000 tested, 1.1% active; AID 1671190, 2021; note: % is set by controls: 0 for no effect and ±100 for the full control effect
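Purified human 12hLO (150 nM final) in 25 mM Hepes, 0.01% Triton X-100, pH 7.0 was preincubated 15 min at room temperature with compound. Then 40 uM arachidonic acid was added, 30 min. Hydroperoxide was read by Fe-XO absorbance ratio 573/405 nm.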
G9a block: qHTS Assay for Inhibitors of Histone Lysine Methyltransferase G9a. G9a H3K9 monomethylation, AlphaScreen, 2 h. Potency, µM (titrated, usually from 102 µM), for the others: top-dose activity, negative = inhibition, most hits filed as inhibitors. 350,000 tested, 8.8% active; note: % is set by controls: 0 for no effect and ±100 for the full control effect; nearly all actives have a fitted effect of over 75% in size
Target sequence (Q96KQ7 913-1193 limits assumed): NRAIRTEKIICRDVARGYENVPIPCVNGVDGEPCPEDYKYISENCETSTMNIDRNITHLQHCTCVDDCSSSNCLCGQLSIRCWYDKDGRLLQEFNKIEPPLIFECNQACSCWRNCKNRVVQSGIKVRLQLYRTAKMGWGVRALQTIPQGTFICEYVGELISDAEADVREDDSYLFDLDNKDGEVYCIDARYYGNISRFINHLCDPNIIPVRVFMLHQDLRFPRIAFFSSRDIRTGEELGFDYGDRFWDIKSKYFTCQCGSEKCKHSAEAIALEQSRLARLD
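Compounds were preincubated with 20 nM G9a for 15 min, after which biotinylated H3K9 peptide (500 nM) and SAM (20 uM) started a 2 h room-temperature reaction. Monomethylated product was quantified by antibody-based AlphaScreen chemiluminescence.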
Sfp inh: qHTS Assay for Inhibitors of Bacillus subtilis Sfp phosphopantetheinyl transferase (PPTase); 4'-phosphopantetheinyl transferase ffp (Bacillus subtilis), Q9F4F7; Biochemical Sfp PPTase activity, qHTS; Potency, µM, for the others: largest response in the series, negative = inhibition, most hits filed as inhibitors; 310,000 tested, 3.5% active;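 note: the enzyme is Sfp with the accession as filed and its product quenches rhodamine fluorescence; 0% = enzyme reaction without inhibitor and -100% = no enzyme wells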
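With Hepes-Na pH 7.6 buffer containing 10 mM MgCl2, Sfp (15 nM) modified BHQ-2-YbbR (12.5 uM) using rhodamine-CoA (5 uM). Two reads 30 minutes apart at 525/598 nm yielded each well's rate.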
An asterisk follows results filed as active; i = inactive; ? = inconclusive; nt = not tested or not shown; [ ] = another dose, or the depositor's remark. Shown is part of a subset that was picked to be rich in hits. Calls come from the whole dose curve; as a rule, active = well fitted curve in the direction sought with a large enough effect; inconclusive = small, poorly fitted or top-dose-only effect, or another doubt; inactive = no such curve, though single readings can be large; an effect the other way counts as inactive or inconclusive. Potency is the fitted concentration of half-maximal effect.

SMILES	Glioma ERSR ind	VDR inh	ALOX12 inh	G9a block	Sfp inh
COC(=O)c1cc(-c2ccccc2)sc1NC(=O)CN1C(=O)c2ccccc2C1=O	-3.6%	-26.6%	?	10µM*	20µM*
Cc1c2ccccc2cc[n+]1C	-0.6%	nt	nt	nt	nt
COc1ccc(NC(=O)CSc2ncccc2C(=O)OC(C)C)cc1OC	0.3%	1.9%	0.0%	?	8.9%
C=CCNC(=O)c1ccc(Cn2ccn3nc4c(c3c2=O)CCCC4)cc1	nt	nt	68.8%	nt	nt
COC(=O)CCC(=O)NCc1ccccc1	nt	nt	1.8%	nt	nt
CCN1CCN(CC(=O)N2CCCC(C(=O)c3ccc(Oc4ccccc4)cc3)C2)CC1 (stereo unspecified)	-5.3%	4.9%	-3.7%	35.5µM*	-20.1%
CC(C)c1nnc(NC(=O)c2cc(=O)c3cc(Cl)ccc3o2)s1	nt	nt	-13.6%	nt	nt
CSc1cccc(NC(=O)C2CC(=O)N(Cc3ccccc3)C2)c1 (stereo unspecified)	-0.9%	3.6%	-6.3%	44.7µM*	9.2%
Nc1n[nH]c(N)c1N=Nc1cccc(C(F)(F)F)c1	9.2%	9.5%	0.0%	70.8µM*	0.4%
CCOc1ccccc1Nc1ccc(C(=O)O)cc1NC(C)=O	-1.8%	-18.8%	9.2%	-33.5%[59 µM]	56.2µM*
CC1(C)CC(N2CCN(CCO)CC2)=CC(=S)N1	1.1%	-22.2%	0.0%	?	50.1µM*
O=C(CC1CCCC1)OCC(=O)c1ccc(Cl)cc1	nt	nt	-26.5%	nt	nt
O=C(/C=C/c1ccc([N+](=O)[O-])cc1)N(c1ccccn1)C1CCCCC1	-9.1%	?	?	5.62µM*	-0.7%
Clc1cccc(-n2cccc2)c1	nt	nt	-24.6%	nt	nt
O=C(c1cccc(C(=O)N(c2ccccn2)C2CCCCC2)c1)N(c1ccccn1)C1CCCCC1	0.4%	10.2%	-0.7%	11.6%	13.9%
Cc1cc(Cl)c(S(=O)(=O)NC2CCCCC2)cc1OCC(=O)Nc1nncs1	-5.4%	13.8%	-25.9%	17.8µM*	-2.7%
CSc1ccc(/C=N/Nc2cccc(C(=O)O)c2)cc1	-17.4%	-2.3%	nt	3.98µM*	11.5%
COCc1nnc(NC(=O)Cn2ccc3c(Cl)cccc32)s1	nt	nt	-26.1%	nt	nt
O=C1CC2CS(=O)(=O)CC2N1c1ccc(N2CCOCC2)cc1 (stereo unspecified)	nt	nt	19.5%	nt	nt
O=C(CN1C(=O)C2CCCCC2C1=O)Nc1nc(-c2ccccn2)cs1 (stereo unspecified)	-2.7%	-7.9%	-22.4%	?	15.8µM*
CNc1ccccc1C(C)(C)c1cc(-c2cccc(OC)c2)no1	-3.3%	19.7%	-9.0%	1.58µM*	1.3%
CCOC(=O)N1CCN(CC(=O)Nc2sc(CC)cc2C(=O)c2ccc(OC)cc2)CC1	-5.6%	-2.8%	314.6%	28.2µM*	-23.8%
Cc1ccc(/C=N/N2CCCCC2)o1	1.6%	-8.1%	2.8%	?	-42.2%
O=S(=O)(c1ccccc1)N1CCC[C@@]2(CCN(c3ccccc3)C2)C1	-5.2%	31.6µM*	?	-24.7%[12.7 µM]	1.4%
Cc1ccccc1NC(=O)Cn1cnc2c(oc3nc4c(cc32)CCCC4)c1=O	-1.3%	9.9%	-20.1%	?	4.4%
SMILES	Glioma ERSR ind	VDR inh	ALOX12 inh	G9a block	Sfp inh
CCCCC(c1nnnn1C(C)C)N1CCN(C(=O)c2ccco2)CC1 (stereo unspecified)	-5.4%	-15.4%	?	50.1µM*	-24.1%
CCc1ccc(C(=O)NNc2cc(Cl)cc(Cl)c2)cc1	0.1%	-3.8%	?	nt	4.8%
O=C(Nc1cccc(-c2cc3cc(F)ccc3[nH]2)c1)C1CC1	nt	nt	-10.5%	nt	nt
O=C(Nc1ccccc1-c1ccccc1)c1cc(F)c(F)cc1Cl	nt	nt	13.1%	nt	nt
CCOc1ccc2c(c1)/C(=N/N1C(=O)c3ccccc3C1=O)C(=O)N2	-0.9%	3.0%	-0.5%	-5.3%[59 µM]	17.7%
Cc1cn2c(=O)cc(COC(=O)CSc3ccccc3)nc2s1	nt	nt	30.4%	nt	nt
Cc1cc(NC(=O)COC(=O)c2cc3c(s2)CCC(C)C3)no1 (stereo unspecified)	-3.4%	20.8%	?	6.7%[59 µM]	8.7%
CN(C)CCCNC(=O)/C(=N\O)c1ccccc1	-1.9%	11.2%	-14.8%	56.2µM*	20.1%
C(=N\N1CCN(Cc2ccccc2)CC1)/c1ccc(-c2ccccc2)cc1	-2.9%	-5.5%	-3.0%	-8.0%	5.8%
CCc1nnc(NC(=O)C2CCCO2)s1 (stereo unspecified)	1.4%	14.0%	-7.1%	10.6%[12.7 µM]	4.6%
Cn1c(=O)[nH]c(=O)c2c1nc(NCCO)n2Cc1cccc2ccccc12	nt	nt	24.2%	nt	nt
COC1=C(c2ccccc2)C(=O)c2ccccc2C1=O	-2.9%	-20.2%	-19.0%	20µM*	2.9%
Cc1cc2c(cc1S(=O)(=O)N1CCC(C(=O)N3CCCCC3)CC1)OC(C)C(=O)N2 (stereo unspecified)	nt	nt	4.4%	nt	nt
Cc1[nH][nH]c(=O)c1N=Nc1ccccc1C#N	nt	nt	?	44.7µM*	?
COc1ccc(N2CCN(c3n[nH]c(N)n3)CC2)cc1	0.2%	-3.3%	-10.7%	-16.2%[59 µM]	-4.7%
O=C(O)c1ccc(/C=N/n2c(C3CCCCC3)n[nH]c2=S)cc1	-2.4%	9.0%	i	10µM*	16.4%
COc1ccc(NC(=O)/C=C/c2ccccc2[N+](=O)[O-])c(OC)c1	2.9%	-17.0%	14.2%	-9.1%[59 µM]	-12.5%
Cc1ccc(-c2cc(C(=O)N3CCN(c4ccccc4O)CC3)c3ccccc3n2)cc1	2.3%	7.8%	?	39.8µM*	nt
CCC(C)C(NC(=O)C(C)NC(=O)CNC(=O)OCc1ccccc1)C(N)=O (stereo unspecified)	nt	nt	-23.5%	nt	nt
COc1ccccc1NC(=S)NCc1ccco1	-5.4%	3.7%	0.0%	?	56.2µM*
CN1CCN(c2cc(N3CCN(C(=O)c4ccco4)CC3)c3c4c(onc24)-c2ccccc2C3=O)CC1	-4.9%	-21.2%	nt	35.5µM*	15.8µM*
CCOC(=O)C1=NN(c2cccc(C)c2)C2(S1)SC(C(C)=O)=C(C)N2c1ccccc1 (stereo unspecified)	-1.0%	1.9%	0.0%	15.8µM*	-4.2%
O=C1Nc2ccc(-c3cccc(C(F)(F)F)c3)cc2C(=O)N2CCN(C(=O)c3cccs3)C[C@H]12	nt	nt	0.2%	nt	nt

Screening data: PubChem BioAssay, National Center for Advancing Translational Sciences (NCATS)
